Assay outcomes deposited in PubChem BioAssay by several laboratories.
A selection: hits, their analogues and other compounds. The true share with any hit is near 4.2%.
BJeLR viability = MLPCN primary cell-based screen for lethality selective to Ras in HRASV12 cells; BJeLR (HRASV12) viability, CellTiter-Glo ATP luminescence, 48 h; AID 1554, 2009; hit rate 0.17% among 300,000; inhibition, % (test concentration not listed); in the data active = inhibition above about 50%
Mtb FBA inh = Mtb FBA enzyme inhibitors, primary screen, biochemical, fluorescence, strain H37Rv; Fructose-bisphosphate aldolase (Mycobacterium tuberculosis (strain ATCC 25618 / H37Rv)), …; purified M. tuberculosis FBA, fluorescence read-out; inhibition, % at 1 µM; hit rate 2.3% among 360,000; AID 588726, 2011; in the data active = inhibition above about 27%
RecA splice inh = Mtb RecA intein splicing inhibitors, primary screen, biochemical, fluorescence, HTS. cell-free RecA intein splicing. Protein RecA (Mycobacterium tuberculosis (strain ATCC 25618 / H37Rv)), P9WHJ3. hit rate 0.75% among 290,000. inhibition, % (test concentration not listed). AID 2221, 2009; in the data active = inhibition above about 30%
Target sequence (P9WHJ3 whole entry, looked up, canonical isoform): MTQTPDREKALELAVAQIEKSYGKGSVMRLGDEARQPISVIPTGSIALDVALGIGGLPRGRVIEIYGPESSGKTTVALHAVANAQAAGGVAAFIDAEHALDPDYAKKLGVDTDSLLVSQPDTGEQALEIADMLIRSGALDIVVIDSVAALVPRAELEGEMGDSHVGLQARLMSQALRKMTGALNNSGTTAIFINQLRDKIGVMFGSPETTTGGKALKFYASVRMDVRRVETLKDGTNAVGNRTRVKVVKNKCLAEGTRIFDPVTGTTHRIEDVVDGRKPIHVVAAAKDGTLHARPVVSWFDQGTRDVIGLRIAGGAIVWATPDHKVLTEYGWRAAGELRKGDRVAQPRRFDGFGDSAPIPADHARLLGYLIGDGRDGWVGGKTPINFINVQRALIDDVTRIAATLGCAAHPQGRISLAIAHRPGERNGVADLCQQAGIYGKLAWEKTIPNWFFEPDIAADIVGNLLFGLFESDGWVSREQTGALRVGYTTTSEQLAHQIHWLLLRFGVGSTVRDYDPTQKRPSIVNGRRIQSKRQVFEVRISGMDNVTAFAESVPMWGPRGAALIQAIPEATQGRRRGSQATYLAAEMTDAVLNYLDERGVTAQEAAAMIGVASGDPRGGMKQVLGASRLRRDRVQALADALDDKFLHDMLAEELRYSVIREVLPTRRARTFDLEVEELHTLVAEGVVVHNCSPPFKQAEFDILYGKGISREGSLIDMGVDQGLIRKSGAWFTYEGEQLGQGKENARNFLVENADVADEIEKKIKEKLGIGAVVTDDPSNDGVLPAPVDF
PrPC TRFRET = inhibitors of human cell surface prion protein PrPC, primary screen, cell-based, TR-FRET; inhibition, % at 13.8 µM; hit rate 0.43% among 370,000; Major prion protein (Homo sapiens), P04156; TR-FRET read-out; AID 720596, 2013; in the data active = inhibition above about 24%
GDH-TPI counter = GDH-TPI coupling enzyme inhibitors, primary screen, artefact control for M. tuberculosis FBA inhibitor project, biochemical, absorbance, full deck | GDH-TPI coupled enzyme counterscreen, NADH absorbance | inhibition, % at 4.8 µM | hit rate 1.2% among 360,000 | AID 588335, 2011; in the data active = inhibition above about 30%
PrPC TRFRET cf = confirmation of inhibitors of cell surface human prion protein, confirmation, cell-based, TR-FRET; inhibition, % at 13.8 µM; AID 743200, 2013; hit rate 65% among 1,500; shares compounds with PrPC TRFRET; cell surface PrPC level; in the data active = inhibition above about 25%
LD9 tox = cytotoxicity in LD9 cells, cytotoxicity control for cell surface PrPc inhibitor project, cell-based, luminescence, high throughput; shares compounds with PrPC TRFRET; luminescence viability; inhibition, % at 13.8 µM; hit rate 29% among 1,500; in the data active = inhibition above about 9.5%
Of the large screens only hits and unclear results are named; the others gave an inactive call (follow-up assays come after a bar, where shown).

CN(C)c1ccc(C(=O)NC2CCCCN(Cc3ccc(Cl)cc3)C2=O)cc1 (stereo unspecified)	none (no result: BJeLR viability, Mtb FBA inh, RecA splice inh, GDH-TPI counter)
CN(C)[C@@H]1CCN(c2ccc3c(c2)O[C@@H]2CCN(C2)S3(=O)=O)C1	none (no result: BJeLR viability, Mtb FBA inh, RecA splice inh, GDH-TPI counter)
O=C(/C=C/c1ccccc1)NC(=O)c1ccccc1O	none
CN(c1ccccc1)S(=O)(=O)c1cccc(C(=O)Nc2nccs2)c1	PrPC TRFRET 26 | PrPC TRFRET cf inactive | LD9 tox inactive
COc1ccc(C(=O)NCCSc2ccc(C)cc2)cc1	PrPC TRFRET 57 | PrPC TRFRET cf inactive | LD9 tox inactive
CC1C(OC(=O)CCC(=O)NC(C)(C)CO)O[C@H]2OC3(C)CC[C@H]4[C@H](C)CCC1C24OO3 (stereo partly specified)	PrPC TRFRET 33 | PrPC TRFRET cf 33 | LD9 tox 19
CCOC(=O)[C@@]12CN(C(=O)OC(C)(C)C)CC=C1N(Cc1ccc(OC)cc1)C(=O)[C@H]2CC(=O)NCc1ccc(C)o1	none (no result: BJeLR viability, Mtb FBA inh, RecA splice inh, GDH-TPI counter)
CC(C)CC(NC(=O)CCCNC(=O)CCC(=O)OC1O[C@H]2OC3(C)CC[C@H]4[C@H](C)CCC(C1C)C24OO3)C(=O)O (stereo partly specified)	PrPC TRFRET 28 | PrPC TRFRET cf 38 | LD9 tox 20
CCOC(=O)N1CCN(C(=O)Nc2ccc3nccnc3c2)CC1	none
O=c1oc2cc(O)ccc2c2ccccc12	PrPC TRFRET 28 | PrPC TRFRET cf 33 | LD9 tox inactive
CC(=O)N1CCN(CCN=Cc2c(O)n(-c3ccc(F)cc3)c(=S)[nH]c2=O)CC1	none
COc1ccc(C#CCN(Cc2ccc(OC)cc2OC)C(N)=NC(=O)CCc2ccccc2)cc1	none (no result: BJeLR viability, Mtb FBA inh, RecA splice inh, GDH-TPI counter)
Cn1c(=O)c(C(=O)CSc2nncs2)c(N)n(Cc2ccccc2)c1=O	PrPC TRFRET 66 | PrPC TRFRET cf 65 | LD9 tox inactive
COC(=O)[C@]12C[C@H](CC(=O)N3CCCC3)C(=O)N(Cc3ccc(Cl)cc3Cl)C1=C[C@H](C(C)C)O[C@@H]2C1CC1	none (no result: BJeLR viability, Mtb FBA inh, RecA splice inh, GDH-TPI counter)
COCc1[nH]nc2c1C(c1ccc(Br)cc1)N(Cc1ccccc1)C2=O (stereo unspecified)	none (no result: BJeLR viability, Mtb FBA inh, RecA splice inh, GDH-TPI counter)
CCn1c(SCC(=O)N/N=C/C(C)=C/c2ccco2)nnc1-c1ccccc1	none
Cc1cc(NC2CCCCC2)nc2ccccc12	PrPC TRFRET 26 | PrPC TRFRET cf inactive | LD9 tox inactive
CCCCn1cc(C(=O)c2cc(Br)ccc2O)cc(C#N)c1=O	none
Cc1onc(-c2ccccc2Cl)c1C(=O)NCc1cccnc1	none
COC(=O)CN1C(=O)C(O)(CC(=O)c2ccc(Cl)cc2)c2ccccc21 (stereo unspecified)	none (no result: BJeLR viability, RecA splice inh)
CC(=O)c1cc(-c2cc(C(=O)O)cc([N+](=O)[O-])c2)c(=O)n2c1CCC2	none (no result: BJeLR viability, Mtb FBA inh, RecA splice inh, GDH-TPI counter)
O=C(Cc1cccs1)Nc1nc(-c2ccc(F)cc2F)cs1	PrPC TRFRET 26 | PrPC TRFRET cf inactive | LD9 tox inactive
Cc1ccc(NC(=O)c2ccc(Nc3c([N+](=O)[O-])cc([N+](=O)[O-])cc3[N+](=O)[O-])cc2)cc1	PrPC TRFRET 25 | PrPC TRFRET cf inactive | LD9 tox 37
COc1ccc(S(=O)(=O)N2CCOC23CCN(C(=O)c2ccc(Cl)cc2Cl)CC3)cc1	PrPC TRFRET 53 | PrPC TRFRET cf 47 | LD9 tox inactive
CCOC(=O)c1c(-c2ccccc2)csc1NC(=O)CSc1nncs1	PrPC TRFRET 42 | PrPC TRFRET cf 39 | LD9 tox inactive
CCO[C@H]1OC(C(=O)NCc2nc3ccccc3[nH]2)=C[C@@H](C2CCCCC2)[C@@H]1CCCO	PrPC TRFRET 44 | PrPC TRFRET cf 25 | LD9 tox inactive
CCOC(=O)c1oc2cc(OCC(N)=O)ccc2c(=O)c1-c1ccc(OC)c(OC)c1	none
Cn1cnnc1SCC(=O)c1c(N)n(Cc2ccccc2)c(=O)n(C)c1=O	PrPC TRFRET 36 | PrPC TRFRET cf inactive | LD9 tox inactive
O=Cc1s/c(=N\S(=O)(=O)c2ccccc2)n(CCCCl)c1Cl	RecA splice inh 95, PrPC TRFRET 76 | PrPC TRFRET cf 96 | LD9 tox 90
